A short description of experiment [1]: Nuclear factor erythroid 2-related factor 2/antioxidant responsive element (Nrf2/ARE) small molecule agonists: qHTS cell viability counter screen in human keratinocytes (AID 1919968; active = well fitted curve in the direction sought with a large enough effect in the repeat runs; an effect the other way counts as inactive or inconclusive; also: nearly all actives have a fitted effect of over 55% in size). To be noted: KeratinoSens HaCaT ARE cells viability, CellTiter-Fluor, 24 h; series mostly up to 92.4 µM. The procedure, abridged:
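Seed 1,500 KeratinoSens cells per well, then incubate 5 h at 37 C/5% CO2. Add compounds in DMSO and incubate 23 h. Add CellTiter-Fluor, wait 1 h and read fluorescence.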

A short description of experiment [2]: Nuclear factor erythroid 2-related factor 2/antioxidant responsive element (Nrf2/ARE) small molecule agonists: luciferase reporter gene qHTS assay in human keratinocytes (AID 1919969). Also: nearly all actives have a fitted effect of over 35% in size. Also: potency is read from the fitted curve at half-maximal effect. The conditions noted are these: KeratinoSens HaCaT ARE-luciferase, luminescence, 24 h; series mostly up to 92.4 µM.
Experiment [3] concerns the target Gonadotropin-releasing hormone receptor (Homo sapiens) (UniProt P30968). The experiment can be described thus: Human gonadotropin-releasing hormone receptor (GnRHR) small molecule agonists, calcium flux assay in GnRHR-HEK293 cells (AID 1920063). Also: nearly all actives have a fitted effect of over 35% in size. To be noted: calcium flux fluorescence, agonist mode; series mostly up to 57.6 µM. The method, boiled down:
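Cells: HEK293 stably expressing human GnRHR. Steps: overnight (18 h) culture, 1 h calcium dye loading at 37 C, compound addition, kinetic fluorescence read at 480/540 nm. Each compound tested at 15 concentrations in triplicate.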
In general terms: Calcium assays in cells follow changes in intracellular calcium, usually with a dye or a luminescent sensor.

Experiment [4] addresses KiSS-1 receptor (Homo sapiens) (UniProt Q969F8). The experiment can be described thus: Human kisspeptin (KISS1R) small molecule agonists, calcium flux assay in KISS1R-HEK293 cells (AID 1920064; active = well fitted curve in the direction sought with a large enough effect in the repeat runs; an effect the other way counts as inactive or inconclusive). The conditions noted are these: KISS1R-HEK293, calcium flux fluorescence, agonist; series mostly up to 76.8 µM. The method, boiled down:
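Cells plated and incubated 18 h; dye added, 1 h at 37 C; compounds in DMSO pinned in; signal read at 480/540 nm every second for 3 min. Each compound tested at 15 concentrations in triplicate.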

The nature of experiment [5]: G protein-coupled receptor (GPCR) small molecule agonists, calcium flux assay: HEK293 wild type cell line counter screen (AID 1920065). The conditions noted are these: HEK293 WT calcium flux, fluorescence, agonist mode; series mostly up to 57.6 µM. The method, boiled down:
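Counter-screen of the Tox21 10K library for non-specific calcium release: dye-loaded cells received compounds in DMSO and were monitored by kinetic fluorescence (480/540 nm, 3 min). Fifteen concentrations, run in triplicate.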

A short description of experiment [6]: p53 small molecule agonists, cell-based qHTS assay with human liver microsomes (AID 1963577). To be noted: HCT-116 p53RE-bla with human liver microsomes, ratio, 16 h; series mostly up to 66 µM. The procedure, abridged: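 Compounds act here after metabolic activation: human liver microsomes and NADPH, both at 0.5 mg/mL final, were co-added to p53RE-bla cells. Incubation ran 16 h at 37 C, followed by LiveBLAzer detection.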
A general note: qHTS replaces the single test concentration by a dilution series.

The nature of experiment [7]: p53 small molecule agonists, cell-based qHTS assay with rat liver microsomes (AID 1963578). To be noted: HCT-116 p53RE-bla, beta-lactamase ratio, 16 h; series mostly up to 66 µM. The method, boiled down:
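Read-out is beta-lactamase reporter fluorescence (LiveBLAzer, 2 h, room temperature, dark) in p53RE-bla cells treated 16 h at 37 C with compound, rat liver microsomes and NADPH, both 0.5 mg/mL final.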

A short description of experiment [8]: p53 small molecule agonists, cell-based qHTS assay with human liver microsomes: qHTS cell viability counter screen (AID 1963579). Also: nearly all actives have a fitted effect of over 45% in size. To be noted: p53RE-bla HCT-116 viability, ATP luminescence, 16 h, HLM; series mostly up to 66 µM. The procedure, abridged:
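Cells carrying the p53 response-element beta-lactamase reporter are treated for 16 h at 37 C with test compounds in the presence of human liver microsomes and NADPH (both 0.5 mg/mL final); ATP-based CellTiter-Glo luminescence then reports viability.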

A short description of experiment [9]: p53 small molecule agonists, cell-based qHTS assay: qHTS cell viability counter screen (AID 1963581). Also: nearly all actives have a fitted effect of over 45% in size. The conditions noted are these: p53RE-bla HCT-116 viability, ATP luminescence, 16 h; series mostly up to 66 µM. The procedure, abridged:
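Cells: HCT-116 with p53 response element-driven beta-lactamase. Treatment: 16 h, 37 C, compounds in DMSO. Read: CellTiter-Glo luminescence after 30 min RT.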

Experiment [10] is described as follows: p53 small molecule agonists, cell-based qHTS assay (AID 1963582; active = well fitted activation curve with a large enough effect in the signal ratio in the repeat runs, not every such curve was filed as active; the % refers to the signal ratio). To be noted: HCT-116 p53RE-bla reporter, beta-lactamase FRET ratio, 16 h; series mostly up to 66 µM. The method, boiled down:
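Quantitative HTS in p53RE-bla cells: after a 5 h settling period, compounds delivered in DMSO were left on cells for 16 h at 37 C, and reporter induction was measured as fluorescence following 2 h substrate loading.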

Experiment [11] concerns the target 5-hydroxytryptamine receptor 2A (Homo sapiens) (UniProt P28223). As to the kind of experiment: 5-hydroxytryptamine receptor 2A (HTR2A) small molecule antagonists, cell-based qHTS assay (AID 1963586). Also: nearly all actives have a fitted effect of over 45% in size. The conditions noted are these: HTR2A-CHO cells, DOI-induced calcium flux, fluorescence; series mostly up to 61.5 µM. The method, boiled down: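 Antagonist-mode intracellular calcium assay: DOI (4 nM) added after 5 min compound pre-incubation at room temperature to dye-loaded HTR2A-CHO cells. Fluorescence followed for 3 min, sampled every second.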

Experiment [12] shares this target. The experiment can be described thus: 5-hydroxytryptamine receptor 2A (HTR2A) small molecule agonists, cell-based qHTS assay (AID 1963587). Also: nearly all actives have a fitted effect of over 30% in size. To be noted: HTR2A-CHO cells, calcium flux fluorescence, agonist mode; series mostly up to 76.8 µM. The method, boiled down: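 Kinetic calcium-flux fluorescence (2 min, 1 sec intervals) after compound addition in agonist mode. HTR2A-CHO cells were cultured 18 h, then dye-loaded 1 h at 37 C.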

Experiment [13] has as its target Muscarinic acetylcholine receptor M1 (Homo sapiens) (UniProt P11229). The experiment can be described thus: Cholinergic receptor muscarinic 1 (CHRM1) small molecule antagonists, cell-based qHTS assay (AID 1963588). Also: nearly all actives have a fitted effect of over 40% in size. The conditions noted are these: CHRM1-CHO antagonist mode, calcium flux fluorescence; series mostly up to 61.5 µM. The method, boiled down: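 CHRM1-CHO calcium-flux assay, antagonist mode. Cells were seeded 18 h, dye-loaded 1 h at 37 C and given compound for 5 min at RT, then acetylcholine was added at 50nM. FDSS fluorescence was read 3 min; 15 concentrations, three runs.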

Experiment [14] has the same target. The experiment can be described thus: Cholinergic receptor muscarinic 1 (CHRM1) small molecule agonists, cell-based qHTS assay (AID 1963589). Also: nearly all actives have a fitted effect of over 35% in size. The conditions noted are these: CHRM1-CHO cells, agonist mode, calcium flux fluorescence; series mostly up to 76.8 µM. The method, boiled down:
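Agonist-mode qHTS in CHO cells stably carrying human muscarinic M1. Intracellular calcium is tracked by fluorescence every second after compound transfer; each compound runs at 15 concentrations in three independent runs.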

Experiment [15] in a line: cAMP Responsive Elements (CRE) small molecule agonists, cell-based qHTS assay (AID 1963590). To be noted: CRE-bla HEK293T, beta-lactamase FRET ratio, 3 h; series mostly up to 92.4 µM. The procedure, abridged:
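Agonist mode qHTS in CRE-bla HEK 293T cells: compounds dosed from DMSO for 3 h at 37 C/5% CO2, followed by LiveBLAzer B/G FRET substrate for 2 h at room temperature.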

The nature of experiment [16]: cAMP Responsive Elements (CRE) small molecule antagonists, cell-based qHTS assay (AID 1963591; active = well fitted inhibition curve with a large enough effect in the signal ratio in the repeat runs, not every such curve was filed as active; the % refers to the signal ratio). The conditions noted are these: CRE-bla HEK293T, beta-lactamase FRET ratio; series mostly up to 92.4 µM. The method, boiled down: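 Antagonist mode: test compounds are co-incubated with the adenylyl cyclase activator NKH477 (0.25 uM final) on CRE-bla HEK293T cells for 3 h at 37 °C, followed by LiveBLAzer substrate loading.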

Experiment [17] deals with Beta-2 adrenergic receptor (Homo sapiens) (UniProt P07550). As to the kind of experiment: Adrenergic beta2 receptor (ADRB2) small molecule antagonists, cell-based qHTS assay (AID 1963592). Also: nearly all actives have a fitted effect of over 50% in size. To be noted: CHO-ADRB2 cells, isoproterenol-stimulated cAMP HTRF ratio, 0.5 h; series mostly up to 92.4 µM. The method, boiled down:
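Cells (CHO, stable ADRB2 overexpression) incubated 18-20hr at 37C; compounds added from DMSO; agonist mix (1nM isoproterenol, 100uM IBMX, 25uM Ro-20-1724) added; 0.5hr RT; d2-cAMP and anti-cAMP-cryptate added; 1hr RT; 665/615 nm read.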

Experiment [18] addresses D(2) dopamine receptor (Homo sapiens) (UniProt P14416). As to the kind of experiment: Dopamine D2 receptor (DRD2) small molecule antagonists, cell-based qHTS assay (AID 1963595; active = well fitted inhibition curve with a large enough effect in the signal ratio in the repeat runs, with a control signal flat; the % refers to the signal ratio). To be noted: HEK293-DRD2 cAMP HTRF antagonist mode; series mostly up to 92.4 µM. The procedure, abridged:
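Antagonism was scored as restored cAMP in HEK293-DRD2 cells. These cells were stimulated with 200 nM NKH477 and 12 nM quinpirole for 30 min at room temperature, in the presence of 0.1 mM Ro20-1724.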

Experiment [19] has the same target. As to the kind of experiment: Dopamine D2 receptor (DRD2) small molecule agonists, cell-based qHTS assay (AID 1963594). Also: nearly all actives have a fitted effect of over 35% in size. The conditions noted are these: HEK293-DRD2 cAMP HTRF, agonist mode, 30 min; series mostly up to 92.4 µM. The procedure, abridged:
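cAMP accumulation in DRD2-HEK293 cells measured by HTRF after 1 h detection; compounds added 10 min before NKH477 (200nM […]) forskolin-analogue stimulation, 30 min at room temperature, with Ro20-1724 present at 0.1 mM final.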

Structures are written as SMILES. Values without a mark were called inactive. Records with an inconclusive call do not appear. Calls of active or inactive are those of the source. Unless noted, calls follow the shape of the full dose curve.
% is scaled to controls: 0 for no effect and ±100 for the full control effect.

Sequence of 5-hydroxytryptamine receptor 2A (Homo sapiens) (P28223 whole entry, looked up): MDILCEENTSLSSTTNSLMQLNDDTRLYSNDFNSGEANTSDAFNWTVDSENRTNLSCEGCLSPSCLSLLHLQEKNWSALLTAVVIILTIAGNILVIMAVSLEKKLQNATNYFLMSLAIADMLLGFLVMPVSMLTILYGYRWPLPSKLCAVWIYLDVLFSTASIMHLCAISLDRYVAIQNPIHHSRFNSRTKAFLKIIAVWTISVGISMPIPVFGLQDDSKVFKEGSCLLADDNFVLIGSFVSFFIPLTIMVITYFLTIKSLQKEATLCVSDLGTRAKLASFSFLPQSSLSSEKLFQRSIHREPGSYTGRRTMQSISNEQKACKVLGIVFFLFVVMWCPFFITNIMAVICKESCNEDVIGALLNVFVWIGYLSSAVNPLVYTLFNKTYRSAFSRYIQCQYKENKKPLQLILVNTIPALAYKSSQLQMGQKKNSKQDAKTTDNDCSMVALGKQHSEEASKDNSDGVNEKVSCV
Sequence of Muscarinic acetylcholine receptor M1 (Homo sapiens) (P11229 whole entry, looked up): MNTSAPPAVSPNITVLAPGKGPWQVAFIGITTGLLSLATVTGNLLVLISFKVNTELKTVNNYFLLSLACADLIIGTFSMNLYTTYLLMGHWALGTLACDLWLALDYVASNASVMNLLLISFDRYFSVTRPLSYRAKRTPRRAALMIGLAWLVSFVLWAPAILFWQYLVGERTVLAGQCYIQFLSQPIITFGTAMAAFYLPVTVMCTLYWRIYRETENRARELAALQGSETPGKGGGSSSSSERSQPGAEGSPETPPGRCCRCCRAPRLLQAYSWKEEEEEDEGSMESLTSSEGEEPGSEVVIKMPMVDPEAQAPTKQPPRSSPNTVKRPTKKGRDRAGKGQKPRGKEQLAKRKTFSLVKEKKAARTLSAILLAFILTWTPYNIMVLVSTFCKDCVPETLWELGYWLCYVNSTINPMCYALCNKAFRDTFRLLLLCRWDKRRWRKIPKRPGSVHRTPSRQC
Sequence of KiSS-1 receptor (Homo sapiens) (Q969F8 whole entry, looked up): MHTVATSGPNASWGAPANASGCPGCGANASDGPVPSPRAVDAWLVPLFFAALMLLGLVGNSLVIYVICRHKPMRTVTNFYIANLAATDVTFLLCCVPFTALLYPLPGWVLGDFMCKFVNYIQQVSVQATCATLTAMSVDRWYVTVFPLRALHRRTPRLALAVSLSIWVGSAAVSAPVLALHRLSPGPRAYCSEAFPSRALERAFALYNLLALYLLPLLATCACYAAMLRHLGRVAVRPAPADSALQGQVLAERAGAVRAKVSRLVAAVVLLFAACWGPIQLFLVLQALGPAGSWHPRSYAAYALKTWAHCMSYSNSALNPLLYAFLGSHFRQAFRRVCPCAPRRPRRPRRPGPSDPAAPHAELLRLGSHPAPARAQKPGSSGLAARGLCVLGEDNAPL
Sequence of Beta-2 adrenergic receptor (Homo sapiens) (P07550 whole entry, looked up): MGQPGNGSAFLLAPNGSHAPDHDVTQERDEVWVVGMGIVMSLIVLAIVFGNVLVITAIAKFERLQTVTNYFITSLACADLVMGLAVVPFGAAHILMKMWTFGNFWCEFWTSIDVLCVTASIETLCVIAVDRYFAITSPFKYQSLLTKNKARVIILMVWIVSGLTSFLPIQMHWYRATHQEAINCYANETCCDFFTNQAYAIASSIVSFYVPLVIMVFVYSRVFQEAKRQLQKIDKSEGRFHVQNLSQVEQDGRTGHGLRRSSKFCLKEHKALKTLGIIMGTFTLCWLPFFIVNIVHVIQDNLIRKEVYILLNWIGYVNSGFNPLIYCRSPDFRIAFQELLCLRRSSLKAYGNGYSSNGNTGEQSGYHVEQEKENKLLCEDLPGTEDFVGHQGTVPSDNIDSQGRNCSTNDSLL
Sequence of D(2) dopamine receptor (Homo sapiens) (P14416 whole entry, looked up): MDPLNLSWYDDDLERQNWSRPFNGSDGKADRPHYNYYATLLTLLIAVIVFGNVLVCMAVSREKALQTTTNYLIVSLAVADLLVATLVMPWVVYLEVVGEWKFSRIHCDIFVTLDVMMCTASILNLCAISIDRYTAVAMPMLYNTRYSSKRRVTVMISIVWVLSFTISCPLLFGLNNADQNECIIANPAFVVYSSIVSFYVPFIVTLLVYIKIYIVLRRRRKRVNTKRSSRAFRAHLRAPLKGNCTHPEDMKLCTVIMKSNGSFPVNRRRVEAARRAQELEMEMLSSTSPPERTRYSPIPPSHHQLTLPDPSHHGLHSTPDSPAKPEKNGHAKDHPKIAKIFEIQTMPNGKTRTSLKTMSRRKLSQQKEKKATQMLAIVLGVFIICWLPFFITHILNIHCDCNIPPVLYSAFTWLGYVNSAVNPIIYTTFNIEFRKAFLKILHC
Sequence of Gonadotropin-releasing hormone receptor (Homo sapiens) (P30968 whole entry, looked up): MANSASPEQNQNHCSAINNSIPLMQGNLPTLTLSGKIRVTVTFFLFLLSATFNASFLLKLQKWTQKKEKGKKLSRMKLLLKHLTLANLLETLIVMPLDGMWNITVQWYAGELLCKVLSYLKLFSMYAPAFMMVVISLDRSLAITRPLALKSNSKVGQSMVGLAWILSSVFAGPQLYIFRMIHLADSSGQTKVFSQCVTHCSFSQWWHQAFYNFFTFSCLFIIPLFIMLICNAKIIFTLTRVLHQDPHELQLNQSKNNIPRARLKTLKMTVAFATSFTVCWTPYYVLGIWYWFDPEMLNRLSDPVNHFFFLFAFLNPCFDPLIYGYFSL

For `O=S(O)(O)=S`, the activity change, negative = cytotoxicity was -0.897% [at 8.39 µM] in experiment [1], -5.1% [at 5.99 µM] in [8] and -0.464% [at 5.99 µM] in [9]. Besides, the activity, positive = activation in [2] is -3.55% [at 8.39 µM]. In addition, in experiment [3], the activity change is 4.24% [at 5.22 µM, active compounds read high]. Besides, the activation was -0.115% [at 6.97 µM] in experiment [4]; 0.868% [at 5.23 µM] in experiment [5]; 0.289% [at 5.99 µM] in [6]; -2.47% [at 5.99 µM] in [7]; -3.63% [at 5.99 µM] in [10]; 7.09% [at 7.02 µM] in experiment [12]. Moreover, the activation was -0.0505% [at 6.97 µM] in experiment [14] and -0.269% [at 8.39 µM] in experiment [15]. The activity, negative = inhibition is 5.27% [at 5.62 µM] in experiment [11] and 0.0869% [at 5.58 µM] in [13]. Moreover, the activity change, negative = inhibition was -0.372% [at 8.39 µM] in experiment [16], 6.54% [at 8.39 µM] in [17] and -2.62% [at 8.38 µM] in [18].
For `C=CC(=O)OCC(Br)CBr` (stereo unspecified), the Potency entry in experiment [1], in [3], in experiment [6], in experiment [7], in experiment [8] and in [9] was “inactive” throughout. For the same compound, the Potency entry in [10], in [11], in experiment [12], in [13], in experiment [15] and in experiment [16] was “inactive” each time. Also, the Potency entry in experiment [17], in experiment [19] and in experiment [18] was “inactive” each time. The Potency in experiment [2] was 68.6 µM (active). Further, the result in experiment [4] and in experiment [5] was inactive.
Consider `N#Cc1ccc(CC(=O)c2cccc(C(F)(F)F)c2)cc1`, for which the Potency result in experiment [1], in [2], in [3], in experiment [6], in experiment [7] and in experiment [8] was “inactive” throughout. Besides, the Potency result in experiment [10], in [11], in experiment [12], in experiment [13], in experiment [14] and in experiment [15] was “inactive” each time. The Potency result in [16], in experiment [17], in experiment [19] and in experiment [18] was “inactive” throughout. For the same compound, the result in experiment [4] and in experiment [5] was inactive.
With `O=C(O)c1cc(Cl)cc(Cl)c1O`, the Potency result in experiment [1], in experiment [2], in experiment [3], in experiment [6], in experiment [7] and in experiment [8] was “inactive” in each case. The Potency result in experiment [10], in experiment [11], in experiment [12], in experiment [13], in experiment [14] and in experiment [16] was “inactive” throughout. Moreover, the Potency entry in [17], in experiment [19] and in experiment [18] was “inactive” throughout. In addition, the outcome in experiment [4] and in [5] was inactive.

(Values after PubChem BioAssay (Tox21).)
